# Source: PubChem BioAssay (NCATS)
# A number with no mark means an inactive call. The call rests on the fitted dose curve; in most records, active means well fitted curve in the direction sought with a large enough effect; inconclusive means small, poorly fitted or top-dose-only effect, or another doubt; inactive means no such curve, though single readings can be large; an effect the other way counts as inactive or inconclusive.
# Assay: Cellular Toxicity (caspase-3) SHSY5Y (AID 657)
# Conditions: SH-SY5Y caspase-3 activation, DMSO zero, 10 µM staurosporine = 100%; series mostly up to 91.7 µM; caspase-3 activation: at the top concentration
# Procedure, shortened: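 Luminescent Caspase-Glo 3/7 read-out, 1 hr room temperature, follows 16 hours of compound treatment of SH-SY5Y cells at 37 °C. Normalization: DMSO basal, 10 uM staurosporine as 100%; AC50 values from Hill-equation concentration-response fits.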
row,Compound,caspase-3 activation
1,CC(C#N)CCC#N (configuration not stated),-0.503%
2,Nc1cc(Cl)ccc1Cl,1.02%
3,Nc1cccc(Cl)c1,2.21%
4,ClCc1ccccc1,-0.504%
5,CCC/C=N/O,-0.62%
6,COc1c(C(C)(C)C)cc([N+](=O)[O-])c(C)c1[N+](=O)[O-],-2.03%
7,C=CCOCC1CO1 (configuration not stated),0.97%
8,c1ccoc1,-1.8%
9,Clc1ccccc1,1.26%
10,CCOC(=O)C1OC1(C)c1ccccc1 (configuration not stated),0.517%
11,C/C=C/CC#N,1.66%
12,ClC(Cl)C(Cl)Cl,-0.183%
13,C=CCCl,1.75%
14,Oc1c(Cl)cccc1Cl,0.627%
15,Brc1cccc(-c2ccccc2)c1,1.15%
16,C=CCO,0.499%
17,Nn1cnnc1,0.677%
18,BrCCc1ccccc1,1.85%

row,Compound,caspase-3 activation
1,Cc1ccccc1[N+](=O)[O-],-1.32%
2,CCCCOC(=O)c1ccccc1N,1.45%
3,Clc1cc(Cl)c(Cl)c(Cl)c1,-0.39%
4,Cc1ccc(N)c(C)c1,1.53%
5,C1CC2OC2CC1C1CO1 (configuration not stated),0.0394%
6,CN(C)C(=O)Cl,-0.259%
7,CC(=O)NNc1ccccc1,-1%
8,Cc1ccc(N=C=O)cc1N=C=O,-1.46%
9,C=CC(=O)OC,-0.362%
10,CCN(CC)N=O,1.22%
11,OCC(Cl)CCl (configuration not stated),1.61%
12,CC(C)CON=O,-1.66%
13,CC[N+](=O)[O-],2.05%
14,CC(C)(Cl)[N+](=O)[O-],0.785%
15,C[N+](=O)[O-],1.59%
16,CC(C)OC(=O)Cc1ccccc1,-0.776%
17,ClCC(Br)CBr (configuration not stated),2.86%

# Assay: Cellular Toxicity (caspase-3) BJ (AID 658)
# Conditions: BJ fibroblasts, luminescence, normalized: DMSO 0%, staurosporine 100%; series mostly up to 91.7 µM; caspase-3 activation: at the top concentration
# Procedure, shortened: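 Readout: Caspase-Glo 3/7 luminescence increase in BJ cells after 16 hr treatment at 37 °C. Staurosporine and tamoxifen served as positive controls; AC50 values came from Hill modelling of data normalized to DMSO and 10 uM staurosporine.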
row,Compound,caspase-3 activation
1,CC(C#N)CCC#N (configuration not stated),-2.66%
2,Nc1cc(Cl)ccc1Cl,2.08%
3,Nc1cccc(Cl)c1,1.38%
4,ClCc1ccccc1,0.0604%
5,COc1c(C(C)(C)C)cc([N+](=O)[O-])c(C)c1[N+](=O)[O-],1.66%
6,O=S(=O)(Cl)c1ccccc1,0.469%
7,c1ccoc1,-0.775%
8,ClC(Cl)(Cl)C(Cl)(Cl)Cl,0.907%
9,CCOC(=O)C1OC1(C)c1ccccc1 (configuration not stated),0.68%
10,C/C=C/CC#N,-1.54%
11,ClC(Cl)C(Cl)Cl,-0.932%
12,C=CCCl,-0.186%
13,Oc1c(Cl)cccc1Cl,0.862%
14,C=CCO,-0.233%
15,OCCCCO,-1.75%
16,Nn1cnnc1,-1.36%

row,Compound,caspase-3 activation
1,BrCCc1ccccc1,2.72%
2,Cc1ccccc1[N+](=O)[O-],1.71%
3,Clc1cc(Cl)c(Cl)c(Cl)c1,-2.82%
4,Cc1ccc(N)c(C)c1,-1.02%
5,C1CC2OC2CC1C1CO1 (configuration not stated),-4.12%
6,CN(C)C(=O)Cl,0.477%
7,CC(=O)NNc1ccccc1,-0.0144%
8,Cc1ccc(N=C=O)cc1N=C=O,0.043%
9,O=C(Cl)OCc1ccccc1,1.72%
10,C=CC(=O)OC,0.139%
11,CCN(CC)N=O,0.506%
12,OCC(Cl)CCl (configuration not stated),0.505%
13,CC(C)CON=O,0.42%
14,CC[N+](=O)[O-],1.16%
15,CC(C)OC(=O)Cc1ccccc1,-1.85%
16,ClCC(Br)CBr (configuration not stated),0.752%

# Assay: Cellular Toxicity (caspase-3) MRC-5 (AID 659);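 further: cells exposed to compound for 16 h at 37 °C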
# Conditions: MRC-5 cells, luminescence, normalized: DMSO 0%, 10 µM staurosporine 100%; series mostly up to 91.7 µM; caspase-3 activation: at the top concentration
# Procedure, shortened: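 Concentration-dependent caspase 3/7 activation is measured in human normal lung fibroblasts (MRC-5) following 16-hour treatment. AC50 values come from standard Hill-equation modeling of luminescence normalized to DMSO and 10 uM staurosporine.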
row,Compound,caspase-3 activation
1,CC(C#N)CCC#N (configuration not stated),0.901%
2,Nc1cc(Cl)ccc1Cl,-1.16%
3,Nc1cccc(Cl)c1,0.993%
4,ClCc1ccccc1,0.551%
5,CCC/C=N/O,3.96%
6,COc1c(C(C)(C)C)cc([N+](=O)[O-])c(C)c1[N+](=O)[O-],1.9%
7,O=S(=O)(Cl)c1ccccc1,0.23%
8,C=CCOCC1CO1 (configuration not stated),-2.15%
9,c1ccoc1,0.564%
10,Clc1ccccc1,-0.143%
11,ClC(Cl)(Cl)C(Cl)(Cl)Cl,-0.869%
12,CCOC(=O)C1OC1(C)c1ccccc1 (configuration not stated),2.26%
13,C/C=C/CC#N,3.43%
14,ClC(Cl)C(Cl)Cl,-1.45%
15,C=CCCl,1.64%
16,Oc1c(Cl)cccc1Cl,0.784%
17,Brc1cccc(-c2ccccc2)c1,3.92%
18,C=CCO,0.0896%
19,OCCCCO,0.616%
20,Nn1cnnc1,-1.33%

row,Compound,caspase-3 activation
1,BrCCc1ccccc1,2.83%
2,Cc1ccccc1[N+](=O)[O-],-1.8%
3,CCCCOC(=O)c1ccccc1N,-1.15%
4,Clc1cc(Cl)c(Cl)c(Cl)c1,-1.16%
5,Cc1ccc(N)c(C)c1,1.04%
6,C1CC2OC2CC1C1CO1 (configuration not stated),-2.49%
7,CN(C)C(=O)Cl,1.17%
8,CC(=O)NNc1ccccc1,-1.1%
9,Cc1ccc(N=C=O)cc1N=C=O,0.303%
10,O=C(Cl)OCc1ccccc1,0.858%
11,C=CC(=O)OC,1.03%
12,CCN(CC)N=O,1.15%
13,OCC(Cl)CCl (configuration not stated),0.272%
14,CC(C)CON=O,0.718%
15,CC[N+](=O)[O-],3.39%
16,CC(C)(Cl)[N+](=O)[O-],0.479%
17,C[N+](=O)[O-],1.37%
18,CC(C)OC(=O)Cc1ccccc1,-0.941%
19,ClCC(Br)CBr (configuration not stated),0.132%

# Assay: Cellular Toxicity (caspase-3) Mesangial (AID 660);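 further: combined caspase 3 and 7 activity read by Caspase-Glo luminescence; cells exposed to compound for 16 h before the caspase read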
# Conditions: mesangial cells, normalized: DMSO 0%, 100 µM tamoxifen 100%; series mostly up to 91.7 µM; caspase-3 activation: at the top concentration
# Procedure, shortened: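 Concentration-response qHTS: compound-induced rise in caspase 3/7 luminescence in human mesangial cells after 16 h, normalized to DMSO and 100 uM tamoxifen controls.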
row,Compound,caspase-3 activation
1,CC(C#N)CCC#N (configuration not stated),0.0543%
2,Nc1cc(Cl)ccc1Cl,-0.0566%
3,Nc1cccc(Cl)c1,2.39%
4,ClCc1ccccc1,0.106%
5,CCC/C=N/O,0.497%
6,COc1c(C(C)(C)C)cc([N+](=O)[O-])c(C)c1[N+](=O)[O-],-0.453%
7,C=CCOCC1CO1 (configuration not stated),1.49%
8,c1ccoc1,0.0423%
9,Clc1ccccc1,0.0909%
10,ClC(Cl)(Cl)C(Cl)(Cl)Cl,-0.48%
11,CCOC(=O)C1OC1(C)c1ccccc1 (configuration not stated),0.498%
12,C/C=C/CC#N,0.256%
13,ClC(Cl)C(Cl)Cl,-0.615%
14,Oc1c(Cl)cccc1Cl,-1.48%
15,Brc1cccc(-c2ccccc2)c1,-0.461%
16,C=CCO,0.385%

row,Compound,caspase-3 activation
1,OCCCCO,-1.08%
2,Cc1ccccc1[N+](=O)[O-],-0.679%
3,CCCCOC(=O)c1ccccc1N,5.63%
4,Clc1cc(Cl)c(Cl)c(Cl)c1,-0.141%
5,C1CC2OC2CC1C1CO1 (configuration not stated),-1.5%
6,CN(C)C(=O)Cl,-0.0675%
7,CC(=O)NNc1ccccc1,0.776%
8,Cc1ccc(N=C=O)cc1N=C=O,-0.287%
9,C=CC(=O)OC,1.29%
10,CCN(CC)N=O,0.611%
11,OCC(Cl)CCl (configuration not stated),1.88%
12,CC(C)CON=O,0.992%
13,CC[N+](=O)[O-],0.251%
14,CC(C)OC(=O)Cc1ccccc1,-1.26%
15,ClCC(Br)CBr (configuration not stated),0.793%
